These results are taken from the supplement of paper PMC6089552.

The subject of the experiment is A673/TR/shEF. Nature of the experiment: cell viability (LOESS-normalised, relative to median of negative controls) (log2 ratio); higher = more viable cells (less compound effect), active = hit call of the paper (over 3 MAD below the median). Conditions: treatment time: 72 h. A digest of the protocol: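 For three days, A673/TR/shEF Ewing sarcoma cells in 384-well plates (1,500 per well) were treated with library compounds at two or more concentrations or with DMSO controls, after doxycycline had been added or withheld 24 h beforehand to induce EWS-FLI1 shRNA knockdown. Viability was read by CellTiter-Glo luminescence on an Envision reader. The data were LOESS-corrected per plate, divided by the median of negative controls and log2-transformed.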

Where [1] appears, read: 0.25 µM, library screen: screen1, EWS-FLI1 expression: high (no doxycycline).
Where [2] appears, read: 0.25 µM, library screen: screen1, EWS-FLI1 expression: low (doxycycline-induced shRNA knockdown).
Setting [3] is: 2.5 µM, library screen: screen1, EWS-FLI1 expression: high (no doxycycline).
Setting [4] is: 2.5 µM, library screen: screen1, EWS-FLI1 expression: low (doxycycline-induced shRNA knockdown).
Setting [5] is: 0.103 µM, library screen: screen3, EWS-FLI1 expression: high (no doxycycline).
Where [6] appears, read: 0.103 µM, library screen: screen3, EWS-FLI1 expression: low (doxycycline-induced shRNA knockdown).
The mark [7] stands for this setting: 0.308 µM, library screen: screen3, EWS-FLI1 expression: high (no doxycycline).
The mark [8] stands for this setting: 0.308 µM, library screen: screen3, EWS-FLI1 expression: low (doxycycline-induced shRNA knockdown).
The mark [9] stands for this setting: 0.926 µM, library screen: screen3, EWS-FLI1 expression: high (no doxycycline).
Setting [10] is: 0.926 µM, library screen: screen3, EWS-FLI1 expression: low (doxycycline-induced shRNA knockdown).
Setting [11] is: 2.8 µM, library screen: screen3, EWS-FLI1 expression: high (no doxycycline).
Where [12] appears, read: 2.8 µM, library screen: screen3, EWS-FLI1 expression: low (doxycycline-induced shRNA knockdown).
[13] abbreviates: 8.3 µM, library screen: screen3, EWS-FLI1 expression: high (no doxycycline).
Where [14] appears, read: 8.3 µM, library screen: screen3, EWS-FLI1 expression: low (doxycycline-induced shRNA knockdown).
The mark [15] stands for this setting: 25 µM, library screen: screen3, EWS-FLI1 expression: high (no doxycycline).
Setting [16] is: 25 µM, library screen: screen3, EWS-FLI1 expression: low (doxycycline-induced shRNA knockdown).
Setting [17] is: 0.25 µM, library screen: screen2, EWS-FLI1 expression: high (no doxycycline).
[18] abbreviates: 0.25 µM, library screen: screen2, EWS-FLI1 expression: low (doxycycline-induced shRNA knockdown).
The mark [19] stands for this setting: 2.5 µM, library screen: screen2, EWS-FLI1 expression: high (no doxycycline).
Where [20] appears, read: 2.5 µM, library screen: screen2, EWS-FLI1 expression: low (doxycycline-induced shRNA knockdown).

Each structure is given as a SMILES string. The whole screen tested about 3,200 compounds, of which about 300 (9.4%) showed activity. The list comes from a sample in which actives are over-represented; it also holds similar structures and randomly drawn compounds. Unmarked numbers belong to inactive results.

`CC(=O)Nc1ccc2c(c1)C1C=CCC1C(c1ccc(Cl)cc1Cl)N2` (stereo not given): the “cell viability (log2)” value reads like this: under setting [1], 0.141; under setting [2], 0.199; under setting [3], 0.113; under setting [4], 0.349.

On to `CCOC(=O)c1c(C)cc(O)c(C)c1O`, for which the “cell viability (log2)” value under setting [1] was 0.117, the “cell viability (log2)” value under setting [2] is 0.0649, the “cell viability (log2)” value under setting [3] was 0.0865 and the “cell viability (log2)” value under setting [4] was 0.119.

Turning to `CS(=O)(=O)c1ccc2nc(NC(=O)c3cccc(Cl)c3)sc2c1`, the “cell viability (log2)” value reads like this: under setting [1], -0.0938 (active); under setting [2], 0.0657; under setting [3], 0.0503; under setting [4], 0.0275.

On to `CS(=O)(=O)c1ccc(C(=O)Nc2ccc(Cl)c(-c3ccccn3)c2)c(Cl)c1`, for which the “cell viability (log2)” value reads like this: under setting [5], 0.0228; under setting [6], 0.046; under setting [7], 0.0359; under setting [8], 0.0158; under setting [9], 0.0316; under setting [10], 0.0515. The “cell viability (log2)” value under setting [11] was 0.0335; the “cell viability (log2)” value under setting [12] is 0.0126; the “cell viability (log2)” value under setting [13] is 0.0254; the “cell viability (log2)” value under setting [14] was 0.0522; the “cell viability (log2)” value under setting [15] was 0.025; the “cell viability (log2)” value under setting [16] was 0.0484.

Turning to `COC(=O)C[C@H]1C(C)(C)C(=O)[C@@H]2C[C@@]3(O)C4=CC(=O)O[C@@H](c5ccoc5)[C@]4(C)CCC3[C@@]1(C)C2=O` (stereo not given in full), the “cell viability (log2)” value by setting is: under setting [1], 0.0813; under setting [2], 0.00839; under setting [3], 0.172; under setting [4], 0.118.

As for `COc1ccccc1C1NC(=S)NC(C)=C1C(=O)Nc1ccccc1Cl` (stereo not given), the “cell viability (log2)” value under setting [1] was 0.153, the “cell viability (log2)” value under setting [2] is 0.0944, the “cell viability (log2)” value under setting [3] is 0.107 and the “cell viability (log2)” value under setting [4] is 0.0425.

`Cc1cc(=O)c2c(O)cc(O)c(C)c2o1`: the “cell viability (log2)” value by setting is: under setting [1], 0.111; under setting [2], 0.0695; under setting [3], 0.0905; under setting [4], 0.0937.

Regarding `COc1ccc(-c2nc3ccc(C4=NNC(=O)CC4C)cc3[nH]2)cc1` (stereo not given), the “cell viability (log2)” value under setting [5] was -0.0122; the “cell viability (log2)” value under setting [6] is 0.0487; the “cell viability (log2)” value under setting [7] is -0.0245; the “cell viability (log2)” value under setting [8] is -0.0302; the “cell viability (log2)” value under setting [9] was -0.00296; the “cell viability (log2)” value under setting [10] is -0.0241. Besides, the “cell viability (log2)” value reads like this: under setting [11], 0.0147; under setting [12], -0.00868; under setting [13], -0.0247; under setting [14], 0.0168; under setting [15], -0.172; under setting [16], -0.00571.

For the compound `O=C(C=Cc1ccccc1)c1ccccc1O`, the “cell viability (log2)” value under setting [1] was 0.0713, the “cell viability (log2)” value under setting [2] is 0.0789, the “cell viability (log2)” value under setting [3] was 0.0334 and the “cell viability (log2)” value under setting [4] is 0.11.

For `O=C(/C=C/c1cccc(S(=O)(=O)Nc2ccccc2)c1)NO`, the “cell viability (log2)” value by setting is: under setting [5], 0.0161; under setting [6], 0.0578; under setting [7], 0.00773; under setting [8], 0.0247; under setting [9], -0.074; under setting [10], -0.000337. Besides, the “cell viability (log2)” value is -0.399 (active) under setting [11]; -0.113 (active) under setting [12]; -1.47 (active) under setting [13]; -0.52 (active) under setting [14]; -4.33 (active) under setting [15]; -2.11 (active) under setting [16].

Regarding `O=C(/C=C/c1ccccc1)c1c(O)cc(O)cc1O`, the “cell viability (log2)” value is, setting by setting: under setting [1], 0.0431; under setting [2], 0.0419; under setting [3], 0.0216; under setting [4], -0.0857.

For `O=S(=O)(c1ccc(Br)c2ccccc12)n1ccnc1`, the “cell viability (log2)” value reads like this: under setting [1], 0.091; under setting [2], 0.0921; under setting [3], 0.103; under setting [4], 0.117.

Take `Cc1ccc(NC(=O)c2ccc(OC3CSC3)cc2)cc1`: the “cell viability (log2)” value is, setting by setting: under setting [1], -0.0477; under setting [2], -0.0107; under setting [3], 0.0585; under setting [4], 0.076.

As for `CCOc1cc(C(=O)Nc2ccc([N+](=O)[O-])cc2)cc(OCC)c1OCC`, the “cell viability (log2)” value is 0.054 under setting [1], 0.0461 under setting [2], 0.0696 under setting [3] and -0.156 under setting [4].

For the compound `COCc1cc(C)nc(SCC(=O)NC(C)(C)C)c1C#N`, the “cell viability (log2)” value is, setting by setting: under setting [1], 0.122; under setting [2], 0.0633; under setting [3], 0.0645; under setting [4], -0.0386.

`O=C1N(c2ccccc2)c2ccccc2C1(Cc1ccncc1)Cc1ccncc1`: the “cell viability (log2)” value is, setting by setting: under setting [17], 0.0704; under setting [18], 0.0498; under setting [19], -0.0773 (active); under setting [20], 0.0762.

With `NC(=O)NCC(N)C(=O)O` (stereo not given), the “cell viability (log2)” value reads like this: under setting [1], -0.0311; under setting [2], 0.00393; under setting [3], 0.0385; under setting [4], 0.0656.

For the compound `O=C(O)/C=C(/CC(=O)O)C(=O)O`, the “cell viability (log2)” value by setting is: under setting [1], 0.0822; under setting [2], 0.00778; under setting [3], 0.03; under setting [4], 0.0214.

On to `O=C1C=C(O)c2ccccc2C1=O`, for which the “cell viability (log2)” value runs as follows: under setting [1], 0.0525; under setting [2], -0.00535; under setting [3], 0.0828; under setting [4], 0.181.

In the case of `CCCCCCCCCCCCCCCCCC(=O)OC(CC(=O)O)C[N+](C)(C)C` (stereo not given), the “cell viability (log2)” value is, setting by setting: under setting [1], 0.12; under setting [2], -0.0279; under setting [17], 0.206; under setting [18], 0.0207; under setting [3], 0.187; under setting [4], 0.0146. The “cell viability (log2)” value runs as follows: under setting [19], 0.154; under setting [20], 0.133.

`CCCCCCCCCCCCCCCC(=O)O[C@H](CC(=O)[O-])C[N+](C)(C)C`: the “cell viability (log2)” value by setting is: (0.025 µM, library screen: screen1, EWS-FLI1 expression: high (no doxycycline)) 0.0342; (0.025 µM, library screen: screen1, EWS-FLI1 expression: low (doxycycline-induced shRNA knockdown)) 0.0241; under setting [1], 0.194; under setting [2], 0.0339; under setting [3], 0.0599; under setting [4], -0.023. In addition, the “cell viability (log2)” value was -0.454 (active) (25 µM, library screen: screen1, EWS-FLI1 expression: high (no doxycycline)) and -0.672 (active) (25 µM, library screen: screen1, EWS-FLI1 expression: low (doxycycline-induced shRNA knockdown)).

Turning to `CCCCCCCCCCCCCCCC(=O)OC(CC(=O)[O-])C[N+](C)(C)C` (stereo not given), the “cell viability (log2)” value by setting is: under setting [17], 0.153; under setting [18], 0.133; under setting [19], 0.18; under setting [20], 0.0929.
